# Laboratory results reported in PubChem BioAssay AID1851 (National Center for Advancing Translational Sciences (NCATS), 2009).
# Where “and” joins values, the source holds several entries; their conditions need not be identical. Equal values may be shown once. The whole screen tested about 16,000 compounds, of which about 2,600 (16%) were called active. About 20% were inconclusive and are not listed. The list comes from a sample in which actives are over-represented; it also holds similar structures and randomly drawn compounds. Unmarked numbers belong to inactive results. The call rests on the fitted dose curve; in most records, active means well fitted curve in the direction sought with a large enough effect; inconclusive means small, poorly fitted or top-dose-only effect, or effect the other way; inactive means no such curve, though single readings can be large or run the other way.
# Biological target: Cytochrome P450 2D6 (Homo sapiens) (UniProt P10635)
# Assay: Cytochrome panel assay with activity outcomes
# Conditions: recombinant CYP, pro-luciferin dealkylation, luminescence, p450-cyp2d6; series mostly up to 57.1 µM; activity, negative = inhibition: at the top concentration
# On the % scale 0 is the no-effect control and ±100 the full control effect.
# Chain of Cytochrome P450 2D6 (Homo sapiens) (P10635 whole entry, looked up): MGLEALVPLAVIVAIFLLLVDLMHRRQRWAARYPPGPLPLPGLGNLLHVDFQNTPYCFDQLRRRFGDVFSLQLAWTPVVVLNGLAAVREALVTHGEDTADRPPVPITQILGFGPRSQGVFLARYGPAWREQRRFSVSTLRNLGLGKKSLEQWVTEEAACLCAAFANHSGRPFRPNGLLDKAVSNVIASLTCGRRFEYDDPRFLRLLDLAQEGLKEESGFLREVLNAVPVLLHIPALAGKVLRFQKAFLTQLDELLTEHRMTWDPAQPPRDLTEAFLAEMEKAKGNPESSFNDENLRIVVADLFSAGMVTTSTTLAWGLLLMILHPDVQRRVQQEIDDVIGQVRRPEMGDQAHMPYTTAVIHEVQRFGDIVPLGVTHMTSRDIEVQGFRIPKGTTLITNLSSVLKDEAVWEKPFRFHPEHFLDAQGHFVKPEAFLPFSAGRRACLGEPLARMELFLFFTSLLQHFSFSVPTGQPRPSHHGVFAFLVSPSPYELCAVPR
Compound,"activity, negative = inhibition",AC50
c1ccc(CCN2CCOCC2)nc1,13.9% [at 11.4 µM],
Oc1ccc2c3c1O[C@H]1c4[nH]c5c(c4C[C@@]4(O)[C@@H](C2)N(CC2CC2)CC[C@]314)C[C@]1(O)[C@H]2Cc3ccc(O)c4c3[C@@]1(CCN2CC1CC1)[C@@H]5O4,-4.33%,
N[C@@H](Cn1oc(=O)[nH]c1=O)C(=O)O,4.45%,
C[C@H]1CC[C@@]2(NC1)O[C@@H]1C[C@H]3[C@@H]4CC[C@@H]5C[C@@H](O)CC[C@@]5(C)[C@@H]4CC[C@]3(C)[C@@H]1[C@@H]2C,-1.98% [at 25.6 µM],
Cc1ccc2c(c1)N(CCC(=O)N1CCC3(CC1)OCCO3)C(=O)C(C)O2 (centres undefined),-27.8%,
NCCSC(c1ccccc1)c1ccccc1,,0.794 µM (active)
COc1cc2c3cc1Oc1c(O)c(OC)cc4c1[C@@H](Cc1ccc(cc1)Oc1cc(ccc1O)C[C@H]3N(C)CC2)N(C)CC4,0.972% [at 11.4 µM],
CCC(=O)O[C@H]1CC[C@H]2[C@@H]3CCC4=CC(=O)CC[C@]4(C)[C@H]3CC[C@]12C,-8.4% [at 25.6 µM],
CCCC[N+]12CCC(CC1)C(C(=O)c1cccs1)C2 (centres undefined),,0.282 µM (active)
COc1ccc2c3c([nH]c2c1)C(C)=NCC3,,3.98 µM (active)
O=C(O)/C=C(\CC(=O)O)C(=O)O,-1.58% [at 11.4 µM],
CC(C)[N+](C)(CCC(C(N)=O)(c1ccccc1)c1ccccc1)C(C)C,,3.98 µM (active)
C[N+]1([O-])[C@H]2CC[C@H]1CC(OC(=O)[C@@H](CO)c1ccccc1)C2 (some centres undefined),17.4% [at 11.4 µM],
CNCCc1cnc[nH]1,-9.55%,
Clc1ccc([C@@H](OCCN2CCCCC2)c2ccccc2)cc1,,0.0158 µM (active)
COC(=O)NC/C=C\c1nc(CC/C=C\C(=O)O[C@H]2C[C@H]3CC(=O)O[C@@H](/C=C\CC(C)C)C[C@@H]4CC[C@H](C)[C@H](C[C@@H](OC)C[C@H](C2)O3)O4)co1,-6.57% [at 11.4 µM],
CN1C2CCC1CC(OC(=O)c1ccc(Cl)cc1)C2 (centres undefined),,0.224 µM (active)
CC(=O)NBr,4.43%,
O=C(O)CN1CCN(CC(=O)O)CC(=O)[O][Hg][O]C(=O)C1,,3.16 µM (active)
CN=C(NC#N)NCCSCc1nc[nH]c1C,8.36%,
C[C@@]12CC[C@H]3[C@@H](CCC4=CC(=O)CC[C@]43C)[C@H]1CC[C@H]2C(=O)CO,10.6% [at 25.6 µM],
COC(=O)c1c(C)ccc2c(O)c3c(cc12)C(=O)c1c2c(cc(O)c1C3=O)[C@@]1(C)O[C@@](C)(O2)[C@@H](O)[C@H](N(C)C)[C@H]1O,-17.5% [at 11.4 µM],
C[C@H]1[C@H](NC(=O)/C(=N/OC(C)(C)C(=O)O)c2csc(N)n2)C(=O)N1S(=O)(=O)O (stereo in doubt),3.51% [at 25.6 µM],
COCCNC(=S)NC1CC2CCCC(C1)N2Cc1cccs1 (centres undefined),,0.398 µM (active)

Compound,"activity, negative = inhibition",AC50
S=C(S)N1CCCC1,-6.69%,
CCOC(=O)C1Cc2c([nH]c3ccccc23)CN1 (centres undefined),,12.6 µM (active)
S=C(Nc1ccc(Cl)cc1)NC1CC2CCCC(C1)N2C1CCCC1 (centres undefined),,0.501 µM (active)
CCN1C[C@@]2(COC)CC[C@H](O)[C@@]34[C@@H]2C[C@@H]([C@@H]13)[C@]1(O)C[C@@H](OC)C2C[C@H]4[C@H]1[C@H]2OC(C)=O,1.85% [at 25.6 µM],
CO[C@H]1[C@H](O)[C@H](O[C@@H]2[C@H](Oc3cccc4c(O)c5c(=O)oc6ccc(C)c7c(=O)oc(c34)c5c67)O[C@@H](C)[C@H](O)[C@H]2O)O[C@@H](C)[C@@H]1O,19.6% [at 11.4 µM],
Oc1ccc2c3c1O[C@H]1c4c(c5ccccc5n4Cc4ccccc4)C[C@]4(O)[C@H](C2)N(CC2CC2)CC[C@@]314,-5.11%,
NCC[C@H](O)C(=O)N[C@H]1C[C@@H](N)[C@@H](O[C@H]2O[C@@H](CN)[C@@H](O)[C@@H](O)[C@@H]2N)[C@@H](O[C@H]2O[C@@H](CO)[C@@H](O)[C@@H]2O)[C@@H]1O,2.47% [at 25.6 µM],
CCOC(=O)C1=C(C)OC(N)=C(C#N)C12C(=O)N(C)c1ccccc12 (centres undefined),22.5%,
C/C=C1\C[C@H](C)[C@@](O)(CO)C(=O)OCC2=CCN3CC[C@@H](OC1=O)[C@@H]23,8.82% [at 25.6 µM],
CC(=O)OCC1=C(C(=O)O)N2C(=O)[C@@H](N)[C@@H]2SC1,5.59% [at 25.6 µM],
Nc1nnnn1CCO,3.8% [at 11.4 µM],
CCN1CCC[C@@H](OC(=O)C(c2ccccc2)c2ccccc2)C1,,1.58 µM (active)
NCCc1ccc(S(=O)(=O)F)cc1,,39.8 µM (active)
c1csc(CN2CCC3(CCNCC3)CC2)n1,5.07%,
CC(=O)Nc1ccccc1C(=O)OCC(=O)c1ccc2ccccc2c1,29.5%,
C[C@@]12CC[C@@H]3c4ccc(O)cc4C[C@H](CCCCCCCCCS(=O)CCCC(F)(F)C(F)(F)F)[C@H]3[C@@H]1CC[C@@H]2O (some centres undefined),,inactive
CCOC(=O)c1c(NC(=O)C(c2ccccc2)c2ccccc2)sc2c1C1CCN2CC1,6.8%,
CCC1=C(C[C@H]2NCCc3ccccc32)C[C@@H]2c3cc(OC)c(OC)cc3CCN2C1,,2.51 µM (active)
C[C@@]12CC[C@H](O)C[C@@H]1CC[C@H]1[C@H]2CC[C@@]2(C)[C@@H](C3=CC(=O)OC3)CC[C@]12O,-0.173% [at 25.6 µM],
CC(=O)[C@@H]1CC[C@@H]2[C@@H]3CC=C4C[C@H](OS(=O)(=O)O)CC[C@@]4(C)[C@H]3CC[C@]21C,-8.1%,
COC(=O)N1CCC2(CCN(CC(C)C)CC2)CC1,,10 µM (active)
CN1C(=O)CCS(=O)(=O)[C@@H]1c1ccc(Cl)cc1,,inactive
O=C(O)[C@H]1[C@H](C(=O)O)[C@H]2CC[C@@H]1O2,2.98%,
N[C@@H](CCCP(=O)(O)O)C(=O)O,5.98%,

Compound,"activity, negative = inhibition",AC50
O=[N+]([O-])O[C@H]1CO[C@H]2[C@H]1OC[C@@H]2O[N+](=O)[O-],8.18% [at 25.6 µM],
COC(=O)[C@@H]1[C@@H]2C[C@H]3c4[nH]c5cc(OC)ccc5c4CCN3C[C@@H]2C[C@H](OC(=O)/C=C\c2cc(OC)c(OC)c(OC)c2)[C@H]1OC,-13.1% [at 25.6 µM],
c1ccc([C@H]2CNCc3ccccc32)cc1,,5.01 µM (active)
CC(N)Cc1ccccc1Sc1ccc(O)cc1 (centres undefined),,10 µM (active)
O=c1[nH]c(=O)n([C@H]2C[C@H](O)[C@H](CO)O2)cc1/C=C\Br,-3.53%,
Clc1cccc(N2CCNCC2)c1,,25.1 µM (active) and 3.98 µM (active)
C/C(=C\c1ccc(N(C)C)cc1)[N+](=O)[O-],-28.6%,
N[C@H](Cc1ccc(N(CCCl)CCCl)cc1)C(=O)O,-0.262%,
O=[N+]([O-])c1cc(-c2ccc([As](=O)(O)O)cc2)ccc1[As](=O)(O)O,14% [at 11.4 µM],
COc1ccc2c(c1)CN([C@H](C)[C@@H]1CC[C@@H]3[C@H]4CC[C@H]5C[C@@H](O)CC[C@@]5(C)[C@H]4CC[C@]31C)CO2,,3.16 µM (active)
c1ccc2c(N3CCNCC3)cccc2c1,,15.8 µM (active)
CC(C)[C@]1(O)[C@@H](OC(=O)c2ccc[nH]2)[C@]2(O)[C@@]3(C)C[C@@]4(O)O[C@@]5([C@H](O)[C@@H](C)CC[C@]35O)[C@]2(O)[C@]41C,9.77% [at 11.4 µM],
Cc1oc(-c2ccccc2F)nc1CS(=O)CC(=O)N1CCC2(CC1)OCCO2 (centres undefined),7.67%,
C[C@@]12C(=O)OC(=O)[C@@]1(C)[C@H]1CC[C@@H]2O1,-0.0372%,
Cn1c(=O)c2[nH]cnc2n(C)c1=O,,inactive
CC[C@@]1(O)C(=O)OCc2c1cc1n(c2=O)Cc2cc3c(NC(=O)CN)cccc3nc2-1,3.66% [at 11.4 µM],
Cc1cccc(N2C(=O)NC(=O)/C(=C\c3cnn(-c4ccccc4)c3)C2=O)c1,2.27%,
O=C(NCP(=O)(O)O)c1cccnc1,-2.73% [at 11.4 µM],
CSCC[C@@H](N)P(C)(=O)O,3.31% [at 11.4 µM],
O=C(O)c1cc[c]([Hg][S]c2ncnc3nc[nH]c23)cc1,,1 µM (active)
C/C(=N\OC(=O)NC(C)C)c1sc(-c2ccc(Cl)cc2)nc1C,-20.1%,
NC[C@@H](Cc1ccccc1)P(=O)(O)O,-3.95% [at 11.4 µM],
C=CCO[C@@H](Cn1ccnc1)c1ccc(Cl)cc1Cl,,5.01 µM (active)
c1cc(C2N3CCCN2CC3)ccn1 (centres undefined),15.8% [at 11.4 µM],

Compound,"activity, negative = inhibition",AC50
NC(N)=Nc1ccc2[nH]c3c(c2c1)C[C@]1(O)[C@@H]2Cc4ccc(O)c5c4[C@]1(CCN2CC1CC1)[C@H]3O5,2.41%,
CC1=C(O)C(=O)[C@H]2O[C@@H]2C1=O,3.35%,
Cc1ccc(N(C)C(=O)Oc2cccc3ccc(C)nc23)cc1,-3.13%,
COc1cc(CCN)c(OC)c(OC)c1,0.204% [at 11.4 µM],
C[C@H]1CCCC=CC2C[C@H](O)C[C@@H]2[C@H](O)/C=C\C(=O)O1 (some centres undefined),9.19%,
O=S(=O)(O)/C(=C\c1ccccc1)c1ccccc1 (tested in a mixture with another compound),-7.27% [at 11.4 µM],
N[C@H](Cc1ccc2oc3cc(=O)c4ccccc4c-3nc2c1)C(=O)O,-14.6% [at 11.4 µM],
COc1cc2c(cc1OC)[C@@]13CCN4CC5=CCO[C@H](CC(=O)O)[C@@H]([C@H]1N2)[C@H]5C[C@H]43,-8.05% [at 11.4 µM],
Cn1c[n+](C)cc1C(O)c1ccccc1 (centres undefined),-5.07%,
N=C(N)SCc1ccc(Cl)c2ccccc12 (tested in a mixture with another compound),,3.16 µM (active)
C=C[C@@H]1CN2CC[C@H]1C[C@H]2[C@H](O)c1ccnc2ccccc12,,3.98 µM (active)
O=C(O)C(C(=O)O)P(=S)(S)c1ccccc1 (centres undefined),8.23% [at 11.4 µM],
COc1cc(CNC(=O)CCCC/C=C\C(C)C)ccc1O,-14.5% [at 25.6 µM],
O=C(Nc1cccc(F)c1)N1CCCC2(CCN(C(=O)Oc3ccccc3)CC2)C1,-12.6%,
Cc1ccc(N2C(=O)/C(=C/c3ccc(CN(CCC#N)S(C)(=O)=O)o3)C(=O)NC2=S)cc1C,4.47%,
CCCCCCCCCCCCCC(=O)O[C@H]1[C@@H](C)[C@@]2(O)[C@@H](C=C(CO)C[C@]3(O)C(=O)C(C)=C[C@@H]23)C2C(C)(C)[C@]21OC(C)=O (some centres undefined),-9.86%,
C#CCN(C)[C@H](C)Cc1ccccc1,1.61%,
CNC(C)Cc1ccccc1Sc1ccc(O)cc1 (centres undefined),,3.16 µM (active)
N#CC(C#N)=Cc1cc(O)c(O)c(O)c1,-3.79%,
COCOc1ccc(Br)cc1C(=O)/C=C\c1ccc2c(c1)OCO2,,3.16 µM (active)
Cc1o[nH]c(=O)c1C[C@@H](N)C(=O)O,2.96%,
O=C(C[n+]1ccc2ccccc2c1)c1ccc2ccc3ccccc3c2c1,,0.794 µM (active)
